Data on 94 molecules can be found in PubChem BioAssay AID2315 (National Center for Advancing Translational Sciences (NCATS), 2010).

About 27,000 (9.3%) of roughly 290,000 compounds were called active. The sample as a whole holds a higher share of actives than the screen did. Values without a mark were called inactive. Rule as the data show it: active = inhibition mostly above about 28% (no sharp cut-off); inactive = mostly below about 43%.

A short description of the test: A qHTS for Small Molecule Inhibitors of Shiga Toxin. Also: 0% is about no effect. The following applies: Vero cells, Shiga toxin protein synthesis inhibition reporter; at 38.7 µM, hits give high values. A general note: Quantitative high-throughput screening tests each substance at several concentrations.
For `COc1ccc(C(CNC(=O)COc2ccccc2OC)N2CCCCC2)cc1` (centres undefined), the inhibition is -20.7%.
For `Cc1ccc(-n2nc(C)c(/C=N/NC(=O)c3cccs3)c2Cl)cc1`, the inhibition was 41% (active).
In the case of `COc1ccc(N2CCN(C(=O)c3ccccc3NC(=O)C3=C(C)OCCS3)CC2)cc1`, the inhibition is -21.3%.
On to `COc1cc(Cl)ccc1OCc1cc(C(=O)N2CC[C@@H]3CCCC[C@H]3C2)no1`, for which the inhibition was 120% (active).
For `O=C(COc1ccc(Cl)cc1)NCCSc1ccccc1`, the inhibition is -8.84%.
Turning to `COc1ccc(/C=C(/NC(=O)c2ccco2)C(=O)Nc2ccc(C(C)=O)cc2)cc1`, the inhibition was -4.34%.
On to `CSc1cccc(NC(=O)CSc2ccccc2)c1`, for which the inhibition is 3.54% (active).
Take `COc1ccc(-c2noc(COc3ccc(Cl)c(C)c3)n2)cc1`: the inhibition is 25.5% (active).
The figure for `Cc1cc(NC(=O)c2ccccc2C)no1` is 55.6% (active).
As to `Cc1cccc(N(C)C(=O)CN2C(=O)COc3ccc(S(=O)(=O)N4CCCCCC4)cc32)c1`, the inhibition was 4.44%.
The figure for `CCOc1cc(/C=N/NC(=O)CN2CCCCC2)ccc1O` is -8.43%; for `COc1cc(CN2CCC(C(N)=O)CC2)ccc1OCc1ccccc1` it is 50.5% (active); for `O=C(CCC1CCN(C(=O)c2cccc(Cl)c2F)CC1)Nc1ccccc1` it is -32%.
With `Cc1ccc(C(=O)N(CC(=O)NC2CCCC2)c2ccc(F)cc2)s1` the figure was -7.38%; with `CCCCC(c1nnnn1CS(=O)(=O)c1ccc(C)cc1)N1CCC(C(N)=O)CC1` (centres undefined), -8.35%.
Take `O=C(c1ccc2c(c1)OCO2)N1CCN(C(=O)c2ccco2)CC1`: the inhibition was 17%.
Consider `CCOC(=O)C(C)n1cnc2sc(C)c(C)c2c1=O` (centres undefined), for which the inhibition is 17.6%.
Turning to `NS(=O)(=O)c1cc(C(=O)NCCOc2ccccc2)c(Cl)cc1Cl`, the inhibition is -6.15%.
With `CCCCNC(=O)Nc1c(C)cc(SC#N)cc1C` the figure was 12.6%; with `Cc1ccccc1CSc1nnc(-c2cccnc2)n1N`, 47.7% (active); with `CCCNC(=S)N1CCC(NC(=O)c2ccc(OC)cc2)CC1`, 10.3%.
Turning to `CS(=O)(=O)n1nc(-c2ccccc2)nc1NCc1ccco1`, the inhibition was 7.12%.
In the case of `CCCCOc1ccc(-c2nnc(-c3ccco3)o2)cc1`, the inhibition is 85.9% (active).
With `CN(C)c1ccnc2sc(C(=O)c3ccccc3)c(N)c12`, the inhibition was 25.4% (active).
On to `Cc1cccc(NC(=O)c2sc3nc4c(c(-c5ccco5)c3c2N)CCC4)c1`, for which the inhibition is -3.76%.
For `COc1ccc(-c2ccnc(SCC(=O)N3CCOCC3)n2)cc1`, the inhibition was 19.9%.
Consider `CS(=O)(=O)N(CC(=O)Nc1ccc(F)cc1)C1CCCCC1`, for which the inhibition is 18.9%.
As to `C[C@H](NC(=O)C1CC(=O)N(c2ccc3c(c2)OCCO3)C1)C(=O)N1CCC(C(=O)O)CC1` (some centres undefined), the inhibition is -10.9%.
As to `O=C(CCc1c[nH]c2ccccc12)NCCOc1ccccc1`, the inhibition was 44.8%.
The figure for `CCOC(=O)C1CCN(S(=O)(=O)c2ccc3c(c2)N(C)C(=O)CC(=O)N3C)CC1` is -0.654%.
In the case of `CC1(C(=O)N/N=C/c2cc3c(cc2Br)OCO3)CC1(Br)Br` (centres undefined), the inhibition is -11.8%.
`COc1ccc(Oc2c(Cl)cnn(-c3ccccc3)c2=O)cc1`: the inhibition is -10.6%.
Consider `O=C(NNC(=O)c1ccccc1[N+](=O)[O-])Nc1ccccc1C(F)(F)F`, for which the inhibition is -6.67%.
With `COc1ccc(C(O)(C2CCCCC2)C(CN2CCCC2)c2ccccc2)cc1` (centres undefined), the inhibition is 0.707%.
As to `CCN(CC)c1ccc(NC(=O)CCc2nnc3ccc(N4CCCCC4)nn23)c(C)c1`, the inhibition was -1.98%.
For `CC1(C)Cc2cccc(OCC(=O)NCc3ccccc3)c2O1`, the inhibition was 21.1%.
The figure for `CCC(C)(C)NC(=O)CN(C(=O)C(=O)Nc1ccc2c(c1)OCCO2)C(C)(C)CC` is 15.3%.
Regarding `CCOC(=O)c1c(C)[nH]c(C(=O)COc2ccc3c(c2)OCO3)c1C`, the inhibition is 17.2%.
As to `COCc1cc(=O)oc2cc(NS(=O)(=O)c3ccc(C)cc3)ccc12`, the inhibition is 7.5%.
Turning to `COc1cccc(-n2cc3c(c2-c2ccccc2)c(=O)n(C)c(=O)n3C)c1`, the inhibition was 104% (active).
In the case of `CCOc1ccc(NC(=O)c2nc(SCC)ncc2Cl)cc1`, the inhibition was -3.26%.
For `CS(=O)(=O)Nc1cccc(C2=NN(C(=O)c3cccc(F)c3)C(c3cccs3)C2)c1` (centres undefined), the inhibition is -7.67%.
With `CCc1ccccc1NC(=O)CCOc1ccccc1`, the inhibition was -7.03%.
Turning to `Cc1csc(NC(=O)CSc2nc(=O)cc(N)n2-c2ccc(F)cc2)n1`, the inhibition was -2.89%.
For the molecule `CCN(CC)Cc1c(C(=O)N/N=C/c2cccc(OCc3ccc(F)cc3)c2)nnn1-c1nonc1N`, the inhibition was -1.06%.
Take `CC1COc2ccccc2N1C(=O)c1ccc(F)cc1` (centres undefined): the inhibition is -4.1%.
As for `COc1ccc(S(=O)(=O)N2CCC(C(=O)N3CCCC3)CC2)cc1C`, the inhibition was -7.97%.
With `O=C(Nc1cccc([N+](=O)[O-])c1)c1ccc2c(c1)OCO2` the figure was 58.7% (active); with `N/C(=N\OC(=O)Cc1ccc([N+](=O)[O-])cc1)c1ccccn1`, 124% (active).
`O=C(CCc1ccccc1)NNc1ccc(F)cc1`: the inhibition was -4.35%.
With `O=C(NNC(=O)c1ccc(Cl)cc1Cl)c1cccs1`, the inhibition is 74.9% (active).
The figure for `COc1ccc(-c2csc(Nc3ccccn3)n2)cc1` is 48% (active); for `O=S(=O)(c1ccc(Br)cc1)c1nc(-c2ccccc2)oc1N1CCOCC1` it is -6.09%.
For `O=C(O)c1ccccc1C(=O)Nc1ccccc1[N+](=O)[O-]`, the inhibition is 0.458%.
Take `O=C(N/N=C1\CCSC1)c1cc(Cl)ccc1O`: the inhibition was 35.8% (active).
For the molecule `CCOc1ccccc1N1CCN(C(=O)c2ccc3[nH]c(C)c(C)c3c2)CC1`, the inhibition is -2.3%.
Turning to `COc1cc(C(=O)N2CCN(C)CC2)cc(OC)c1OC`, the inhibition was -8.49%.
In the case of `Cc1ccc(NC(=O)NC(=O)CSc2nnc(-c3ccc(OC(F)F)cc3)n2N)c(C)c1`, the inhibition was 12.9%.
As to `Cc1cc(C)c(C#N)c(SCc2ccc3c(c2)OCO3)n1`, the inhibition was 26.6%.
Regarding `CCN(CC)CCCNC(=O)Cn1cnc2sc(C)c(S(=O)(=O)N3CCN(c4ncccn4)CC3)c2c1=O`, the inhibition was -11.2%.
In the case of `COc1ccc(CCC(C)N2CCc3ccccc3C2)cc1` (centres undefined), the inhibition is -6.15%.
Turning to `CC(C)NC(=S)NN=C1CCCCCCCCCCC1`, the inhibition was 4.86%.
The figure for `CN(Cc1cc2cc(F)ccc2[nH]1)Cc1nc(-c2cnccn2)no1` is -4.61%; for `NS(=O)(=O)c1ccc(NC(=O)COC(=O)c2c3c(nc4ccccc24)/C(=C\c2ccc4c(c2)OCO4)CCC3)cc1` it is 3.72% (active).
For the molecule `Nc1cc(N)nc(SCc2cccc(F)c2)n1`, the inhibition was 62.3% (active).
Turning to `COc1ccc(CC(=O)NC(C)CCc2ccccc2)cc1` (centres undefined), the inhibition is -4.86%.
For the molecule `Cc1cc(C)nc(Nc2n[nH]c(-c3ccccc3N)n2)n1`, the inhibition is 55% (active).
`CCOc1ccc(-n2c(SCC(=O)Nc3cc(C(=O)O)ccc3Cl)nc3ccccc3c2=O)cc1`: the inhibition was 3.55%.
For `O=C(CCCN1CCc2[nH]c3ccc(F)cc3c2C1)c1ccc(F)cc1`, the inhibition is -5.56%.
`Cc1nc(N2CCOCC2)nc2c1CCCC2`: the inhibition is 35.4%.
Consider `O=C(NCc1ccccc1Cl)c1ccc2c(=O)n(CC3CCCO3)c(=S)[nH]c2c1` (centres undefined), for which the inhibition is 28.6%.
With `COc1ccc(CNC(=O)Cc2ccc(-c3ccccc3)cc2)cc1OC`, the inhibition is -1.2%.
On to `CC(=O)Nc1ccc(-c2nc3ccccc3o2)cc1`, for which the inhibition was 54.7% (active).
For the molecule `Cc1ccc(CN2CCN(c3ncccn3)CC2)c(C)c1`, the inhibition is 6.99%.
As for `O=C(CP(=O)(c1ccccc1)c1ccccc1)N1CCOCC1`, the inhibition was -5.31%.
Consider `CCCOc1ccc(C(=O)NCCc2ccccc2)cc1`, for which the inhibition was 39.8%.
Take `O=C(OCc1ccccc1F)c1ccc2c(c1)OCCO2`: the inhibition is 104% (active).
With `Cc1c(CC(=O)N2CCN(C(=O)C3COc4ccccc4O3)CC2)c(=O)oc2c(O)c(O)ccc12` (centres undefined), the inhibition is 6.52%.
On to `CCOCCCNC(=S)Nc1ccc2nc(N3CCN(CC)CC3)cc(C)c2c1`, for which the inhibition is 4.52%.
The figure for `COc1cc(CNc2ncn[nH]2)ccc1OCc1ccccc1C` is 67.9% (active); for `Nc1nnc2c(C(F)(F)F)nc3ccccc3n12` it is -8.69%; for `C/C(=N\NS(=O)(=O)c1ccc(Cl)cc1)c1ccc(NC(=O)c2ccco2)cc1` it is 34% (active).
Take `O=C(Nc1c2c(nn1-c1cccc(Cl)c1)CS(=O)(=O)C2)c1cccs1`: the inhibition is 2.33%.
Take `COC(=O)Cn1cc(C(=O)c2cccs2)c2ccccc21`: the inhibition is 2.14%.
On to `CCN(CC)CCCNC(=S)N(CCO)Cc1cc2cc3c(cc2[nH]c1=O)OCO3`, for which the inhibition is -4.73%.
`O=C(NCCc1ccccc1)c1ccc(OCCOc2ccccc2)cc1`: the inhibition was -1.89%.
On to `COc1ccc(Cc2nc3ccc(C(=O)NCC4CCOCC4)cc3o2)cc1OC`, for which the inhibition is 37.2%.
`CCn1c(SCC(=O)N/N=C/c2ccncc2)nc2ccccc21`: the inhibition was -2.17%.
The figure for `Cc1ccnc(N2CCCC(C(=O)NC3CC3)C2)n1` (centres undefined) is -10.6%; for `O=C(/C=C\c1ccc2c(c1)OCO2)NC1(C(=O)Nc2ccc3c(c2)OCCO3)CCCCC1` it is -4.85%; for `O=C(Nc1cccc([N+](=O)[O-])c1)Nn1cnnc1` it is -6.68%.
Take `COc1ccc(CCNS(=O)(=O)c2cn(C)nc2C)cc1`: the inhibition was 16.1%.
Consider `COc1ccc(OC)c(NC(=O)C2CCCN2S(=O)(=O)c2cccc3nsnc23)c1` (centres undefined), for which the inhibition is -4.24%.
For `CCCCNC(=O)N1CCCC(N(C)CCc2ccc(OC)c(OC)c2)C1` (centres undefined), the inhibition was -2.02%.

Usually inhibition stands for the relative decrease from the control value, in per cent.
